We go through 15 compounds from PubChem BioAssay AID1117289 (Broad Institute, 2014).

Entries with a potency or affinity are not part of this list. Inconclusive results are not listed. Values without a mark were called inactive. The source made the active and inactive calls.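 Rule for the calls: active = inhibitor whose fitted half-maximal dose is at most twice the top tested dose in every run; inconclusive = runs disagree, poor fit, or flat fit inhibiting 30 to 70%; inactive = every run inactive, flat, rising or too weak.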

In the assay the target is Endoplasmic reticulum aminopeptidase 2 (Homo sapiens) (UniProt Q6P179). The experiment in a line: inhibition of ERAP2 Arg-AMC cleavage – biochemical, plate reader, dry powder, set 2, selectivity assay for selective ERAP1 modulator project, dose response (AID 1117289). The settings on record: purified ERAP2, Arg-AMC hydrolysis fluorescence, 1 h; series mostly up to 50 µM.
Endoplasmic reticulum aminopeptidase 2 (Homo sapiens), sequence (Q6P179 whole entry, looked up): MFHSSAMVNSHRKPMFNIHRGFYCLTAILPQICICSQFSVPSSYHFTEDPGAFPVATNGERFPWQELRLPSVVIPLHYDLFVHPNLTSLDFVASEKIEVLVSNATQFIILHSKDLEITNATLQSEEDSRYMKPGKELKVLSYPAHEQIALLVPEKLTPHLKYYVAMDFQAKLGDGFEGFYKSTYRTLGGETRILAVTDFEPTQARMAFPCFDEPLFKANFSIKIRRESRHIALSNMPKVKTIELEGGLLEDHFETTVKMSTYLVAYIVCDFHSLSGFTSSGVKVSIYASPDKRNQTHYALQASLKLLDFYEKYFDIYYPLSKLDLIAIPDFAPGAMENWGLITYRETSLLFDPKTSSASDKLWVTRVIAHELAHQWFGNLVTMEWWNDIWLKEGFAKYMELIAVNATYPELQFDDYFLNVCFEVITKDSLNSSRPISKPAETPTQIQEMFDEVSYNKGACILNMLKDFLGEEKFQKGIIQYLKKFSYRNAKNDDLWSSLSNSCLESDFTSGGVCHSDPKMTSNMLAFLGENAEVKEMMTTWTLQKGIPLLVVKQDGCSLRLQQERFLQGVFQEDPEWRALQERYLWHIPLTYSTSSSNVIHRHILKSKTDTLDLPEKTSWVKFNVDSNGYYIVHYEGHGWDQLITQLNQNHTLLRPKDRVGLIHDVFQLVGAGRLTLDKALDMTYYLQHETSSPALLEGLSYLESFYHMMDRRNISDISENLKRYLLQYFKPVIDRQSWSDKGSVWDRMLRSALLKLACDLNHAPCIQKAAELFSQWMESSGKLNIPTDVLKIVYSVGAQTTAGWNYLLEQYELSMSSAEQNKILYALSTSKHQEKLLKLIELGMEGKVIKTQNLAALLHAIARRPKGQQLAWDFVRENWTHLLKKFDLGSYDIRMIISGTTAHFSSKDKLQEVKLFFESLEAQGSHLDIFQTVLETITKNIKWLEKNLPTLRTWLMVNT
For `COc1ccc(C(=O)O)cc1S(=O)(=O)N1CCN(c2ccc(C(F)(F)F)cc2N)CC1`, the call was inactive.
Still for that read-out and setting: then `Cc1ccc(C(=O)O)cc1S(=O)(=O)Nc1cc(C(F)(F)F)ccc1N1CCCCC1`, with “inactive”.
Take `COc1ccc(C2=NN(c3ccc(C(=O)O)cc3)C(c3ccc(OC)c(OC)c3)C2)cc1` (stereo not given): the activity change, negative = inhibition is 289% [at 6 µM].
Turning to `O=C(O)c1cc(F)cc(S(=O)(=O)Nc2cc(C(F)(F)F)ccc2N2CCCCC2)c1`, the call was inactive.
On the same count and under the same terms, then `Cc1ccc(S(=O)(=O)Nc2cc(C(F)(F)F)ccc2N2CCCCC2)cc1C(=O)O`, with “inactive”; and `COc1ccc(C(=O)O)cc1S(=O)(=O)Nc1cc(F)ccc1N1CCCCC1`, with “inactive”.
On the same count and under the same terms, then `COc1ccc(C(=O)O)cc1S(=O)(=O)Nc1cc(C(F)(F)F)ccc1N1CCOCC1`, with “inactive”; and `COc1ccc(C(=O)O)cc1S(=O)(=O)N(C)c1cc(C(F)(F)F)ccc1N1CCCCC1`, with “inactive”; and `COc1ccc(C(=O)O)cc1S(=O)(=O)Nc1cc(C(F)(F)F)ccc1N1CCCCC1`, with “inactive”.
Consider `COc1ccc(C(=O)O)cc1S(=O)(=O)Nc1cccc(N2CCCCC2)c1C(F)(F)F`, for which the result was inactive.
The same measure, in the same setting: the same measure for `COc1ccc(C(=O)O)cc1S(=O)(=O)Nc1cc(C(F)(F)F)ccc1N1CCN(C)CC1`: “inactive”; for `COc1ccc(C(=O)Nc2cccc(C(F)(F)F)c2)cc1S(=O)(=O)O`: “inactive”; for `O=C(O)c1cccc(S(=O)(=O)Nc2cc(C(F)(F)F)ccc2N2CCCCC2)c1`: “inactive”.
On to `COc1ccc(C(=O)O)cc1S(=O)(=O)Nc1cc(C(F)(F)F)ccc1N(C)C`, for which the compound was called inactive.
Same read-out and setting: the same measure for `COc1ccc(C(=O)O)cc1S(=O)(=O)Nc1ccccc1N1CCCCC1`: “inactive”.
